Where “and” joins values, the source holds several entries; their conditions need not be identical. Equal values may be shown once. Among all 390,000 compounds or so, about 150 (0.038%) were called active. Not shown: some 3% with an inconclusive outcome. Calls follow the shape of the dose curve; as a rule, active = well fitted inhibition curve with a large enough effect; inconclusive = small, poorly fitted or top-dose-only effect; inactive = no such curve, though single readings can be large or run the other way. For the sample, actives were picked, then their nearest neighbours and some compounds at random. The source holds several records for some structures; these can differ, active in one and inactive in another.
% is scaled to controls: 0 for no effect and ±100 for the full control effect; potency is read from the fitted curve at half-maximal effect.

Sequence of Regulator of G-protein signaling 4 (Homo sapiens) (P49798 whole entry, looked up): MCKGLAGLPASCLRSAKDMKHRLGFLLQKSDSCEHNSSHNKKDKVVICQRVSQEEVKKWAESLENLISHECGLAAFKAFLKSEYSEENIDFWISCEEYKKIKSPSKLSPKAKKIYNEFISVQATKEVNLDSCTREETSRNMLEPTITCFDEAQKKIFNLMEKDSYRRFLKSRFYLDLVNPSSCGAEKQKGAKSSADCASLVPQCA

For the assay, the target named is Regulator of G-protein signaling 4 (Homo sapiens) (UniProt P49798). Description: Inhibitors of Regulator of G Protein Signaling (RGS) 4: qHTS. Also: nearly all actives have a fitted effect of over 75% in size. To be noted: Transcreener GDP fluorescence polarization, RGS4-accelerated GTP hydrolysis; series mostly up to 114 µM; activity change, negative = inhibition: at the top concentration. Put shortly:
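MLSMR compounds (23 nl, pin-transferred) preincubated 10 min at room temperature with a 500nM (2x) first reagent, then RGS4 at 900nM (2x) plus Transcreener GDP mix added; fluorescence polarization (620/688 nm) read before and after 90 min at 30 °C.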
(Quantitative high-throughput screening tests each substance at several concentrations.)
With `O=S(=O)(c1ccc2nc(NCc3ccccc3Cl)ccc2c1)N1CCCCC1`, the “activity change, negative = inhibition” value was 0% (inactive).
Still for that read-out and setting: the value for `COC(=O)c1cc2occc2n1Cc1nc(-c2ccc(C)cc2)oc1C` was 12.1% (inactive); that for `Cc1ccc(SCC(=O)Nc2ccc3oc(-c4ccccc4C)nc3c2)cc1` was -0.0912% (inactive).
The same measure, in the same setting: with `CC(=O)c1cccc(NC(=O)CSc2nc3c(c(=O)[nH]2)CCC3)c1` the figure was 16.8% (inactive); with `Oc1ccc(Br)cc1C1C=C(c2ccc3c(c2)OCO3)NC(c2ccc(Cl)cc2)N1` (stereo not given), -36% (inactive); with `Cc1ccccc1C(=O)N(Cc1ccc(N(C)C)cc1)CC1CCCO1` (stereo not given), 8.38% (inactive).
`Oc1cc2c(cc1O)CN(C(=S)NCCc1ccc(Cl)cc1)CCC2`: the Potency entry is “inactive and 16.8 µM (active)”.
On to `CC(C)NC(=O)C1CCC(Cn2c(=O)c3sccc3n(Cc3ccc(F)cc3)c2=O)CC1` (stereo not given), for which the “activity change, negative = inhibition” value is 11.4% (inactive).
Still for that read-out and setting: with `Cc1ccc(SCC(CC(C)C)N2CCN(CCc3ccccc3)CCC2=O)cc1` (stereo not given) the figure was 22% (inactive).
With `CC1CCCN(S(=O)(=O)c2ccc3[nH]c(=O)cc(C(=O)NCCc4ccc(Cl)cc4)c3c2)C1` (stereo not given), the “activity change, negative = inhibition” value was -8.74% (inactive).
The same measure, in the same setting: with `O=C(NCCc1ccc(Cl)cc1)C1CCCN1C(=O)NCc1ccccc1` (stereo not given) the figure was 0.986% (inactive); with `Cc1c(-c2nc(-c3ccc4c(c3)OCO4)no2)nnn1-c1ccc(Br)cc1F`, -24.4% (inactive); with `CCC(=O)Nc1cccc(C(=O)OCc2cc(=O)n3nc(CC)sc3n2)c1`, -4.68% (inactive).
On the same count and under the same terms, the value for `CC(C)CC(NS(=O)(=O)c1ccc2c(c1)oc(=O)n2C)C(=O)NCc1ccccc1Cl` (stereo not given) was 9.93% (inactive).
Regarding `O=C(Nc1cc(C(F)(F)F)ccc1Cl)c1ccc2c(c1)CCN2S(=O)(=O)c1ccccc1`, the “activity change, negative = inhibition” value is 0.535% (inactive).
Still for that read-out and setting: with `COC(=O)c1cccc(Cn2nnc3sc4c(c3c2=O)CCC(C(C)(C)C)C4)c1` (stereo not given) the figure was -10.7% (inactive); with `Cc1cccc(NC(=O)CSc2ncc(-c3ccccc3)[nH]2)c1C`, 12.9% (inactive); with `OC[C@@H]1O[C@H](n2cnc3c(SCc4ccccc4)ncnc32)[C@H](O)[C@H]1O`, -4.78% (inactive).
Regarding `COc1ccc(CNC(=O)c2cc3c(=O)[nH]c4ccccc4c3s2)cc1`, the “activity change, negative = inhibition” value is -9.46% (inactive).
On to `CCC1=Nc2cc(C(=O)NCC(C)c3ccccc3)ccc2Sc2ccc(C)cc21` (stereo not given), for which the “activity change, negative = inhibition” value is -7.58% (inactive).
Consider `O=C(NCc1ccccc1)c1cccc(NC(=O)N2CCSc3ncccc32)c1`, for which the “activity change, negative = inhibition” value is 16.8% (inactive).
With `CCCN1CCN(CCCNC(=O)c2ccc3nc(Cc4ccccc4)oc3c2)CC1`, the “activity change, negative = inhibition” value is 18.4% (inactive).
On to `COc1ccc(Cn2c(=O)[nH]c3cc(C(=O)N4CCN(C(=O)c5ccco5)CC4)ccc3c2=O)cc1`, for which the “activity change, negative = inhibition” value was -26% (inactive).
Same read-out and setting: with `COc1ccc(-n2c(SCC(N)=O)nc3c(oc4ccccc43)c2=O)cc1` the figure was -18.4% (inactive); with `CCc1ccc(NC(=O)CSc2nc3c([nH]c4ccccc43)c(=O)n2-c2cccc(OC)c2)cc1`, 0.52% (inactive).
Regarding `CCN(CC)c1nc(C#N)nc(OC)n1`, the “activity change, negative = inhibition” value is 23.2% (inactive).
For the compound `CCS(=O)(=O)N(C)[C@@H]1c2cc(C#N)ccc2OC(C)(C)[C@H]1O`, the “activity change, negative = inhibition” value is -117% [at 56.9 µM] (inactive).
As for `CCOc1ccccc1CNC(=O)Nc1cn(CC(C)C)c(=O)c2ccccc12`, the “activity change, negative = inhibition” value was 5.51% (inactive).
Turning to `CSc1ccc(CCNC(=O)c2cc(C)nc3c2c(C)nn3-c2cccc(F)c2)cc1`, the “activity change, negative = inhibition” value was -41% (inactive).
Still for that read-out and setting: the value for `COc1cc(OC)cc(C(=O)Nc2ccc3nc(Nc4cccc(C(F)(F)F)c4)cc(C)c3c2)c1` was -2.35% (inactive).
Same read-out and setting: the value for `COc1ccc(NC(=O)c2ccc3nc(C(C)C)oc3c2)cc1OC` was -2.42% (inactive); that for `Cc1ccc(NC(=O)CCCn2c(=O)c3cccn3c3ccccc32)cc1Cl` was 7.61% (inactive).
On the same count and under the same terms, the value for `O=C(NCCCO)c1nn(-c2ccc(Cl)cc2)nc1CO` was 28% (inactive).
For the compound `Cc1ccc(N(C)C(=O)C2CCN(S(=O)(=O)c3ccc4c(c3)CCCN4C(=O)C3CCC3)CC2)cc1`, the “activity change, negative = inhibition” value was -18.2% (inactive).
On the same count and under the same terms, the value for `COCCNC(=O)c1cc(-c2cccc(Cl)c2)on1` was -16% (inactive); that for `Cc1cccc(C(=O)NCCc2nc3ccccc3n2Cc2ccccc2Cl)c1` was -14.7% (inactive); that for `COc1ccc(OC)c(NC(=O)C2CCCN(S(=O)(=O)c3ccc4c(c3)CCCC(=O)N4)C2)c1` (stereo not given) was -0.356% (inactive).
On to `CCOc1ccc(NC(=O)CC2C(=O)N(c3cccc(OC)c3)C(=O)N2C2CCCCC2)cc1` (stereo not given), for which the “activity change, negative = inhibition” value is 33.4% (inactive).
On to `Cc1cc(OCC(=O)Nc2ncn[nH]2)c(C)c(C)c1Br`, for which the “activity change, negative = inhibition” value was -27.4% (inactive).
The same measure, in the same setting: with `Cc1ccc(-c2nn(CC(C)(C)C)c3ncnc(N)c23)cc1` the figure was 117% [at 56.9 µM] (inactive).
On to `CCCCCCn1nnc2sc(-c3ccccc3)cc2c1=O`, for which the “activity change, negative = inhibition” value was -27.4% (inactive).
Still for that read-out and setting: the value for `COc1cc(OC)cc(C(=O)Nc2c(C(=O)Nc3ccc(F)cc3)oc3ccccc23)c1` was 8% (inactive); that for `C#CCOc1ccc(C2CC(=O)Nc3c2c(C)nn3-c2nc(C)cc(C)n2)cc1` (stereo not given) was -13.7% (inactive).
In the case of `Cc1ccc(-n2ncc(C(=O)N(C)Cc3ccccc3)c2-n2cccc2)cc1`, the “activity change, negative = inhibition” value was 12.5% (inactive).
As to `CCNS(=O)(=O)c1ccc(NC(=O)CSc2nc(-c3ccco3)cc(C(F)(F)F)n2)cc1`, the “activity change, negative = inhibition” value was 1.04% (inactive).
Take `C=CC1(C)CC(=O)C2(O)C(C)(O1)C(OC(C)=O)C(O)C1C(C)(C)CCC(O)C12C` (stereo not given): the “activity change, negative = inhibition” value is -6.89% [at 56.9 µM] (inactive).
Turning to `Cc1ccc(Nc2ccc3cc(S(=O)(=O)N4CCCCC4)ccc3n2)cc1F`, the Potency entry is “inactive”.
In the case of `CCOC(=O)c1cccc(NC(=O)C(Cc2ccccc2)NS(=O)(=O)c2cccc3nsnc23)c1` (stereo not given), the “activity change, negative = inhibition” value is -4.55% (inactive).
As for `COc1ccc(C)cc1NC(=O)CCc1c(C)nn(-c2ccc(N3CCOCC3)nn2)c1C`, the “activity change, negative = inhibition” value is -16% (inactive).
On the same count and under the same terms, the value for `CC1CCCCN1S(=O)(=O)c1ccc(F)c(C(=O)Nc2ccccc2C(F)(F)F)c1` (stereo not given) was 4.05% (inactive).

The values are drawn from PubChem BioAssay AID504845 (National Center for Advancing Translational Sciences (NCATS), 2011).
